Compound activity (PubChem)
The list is not random: actives were taken first. Their share in the collection is about 10%.
CtBP-E1A inh = qHTS Assay for Inhibitors of the CtBP/E1A Interaction; actives 0.49% (n = 340,000); AlphaScreen GST-E1A/His-CtBP binding, 1536-well; hits give low values; CtBP / adenovirus E1A interaction (AlphaScreen); AID 651724, 2012; activity change, % (concentration not given with the values); in the data active means activity change below about -65%; inconclusive means mostly about -30% to -63%; further: on the % scale 0 is the no-effect control and ±100 the full control effect
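Protein mix (5X: 125 nM each GST-E1A, His-CtBP) was incubated with pinned compound 2 h at 37 deg C in dark, in 50 mM Tris pH 8.0 buffer with 300 mM NaCl. Glutathione donor and nickel acceptor beads followed; AlphaScreen signal read after 1 h.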
JMJD2A Tudor inh = qHTS Assay for Inhibitors of JMJD2A-Tudor Domain; actives 4.4% (n = 390,000); AlphaScreen JMJD2A-Tudor / H3K4me3 peptide binding; Lysine-specific demethylase 4A (Homo sapiens), O75164; Potency, µM (titrated, usually from 114 µM), for the others: at the highest dose activity change, negative = inhibition, hits mostly inhibitors; further: potency means the concentration at half of the fitted maximal effect; on the % scale 0 is the no-effect control and ±100 the full control effect; nearly all actives have a fitted effect of over 50% in size
BAZ2B block = qHTS Assay for Inhibitors of BAZ2B | AID 504333, 2011 | AlphaScreen BAZ2B-H3K14Ac peptide displacement | Potency, µM (highest dose often 114 µM), inactives show top-dose activity change, negative = inhibition, most hits filed as inhibitors | actives 4.4% (n = 360,000) | Bromodomain adjacent to zinc finger domain protein 2B (Homo sapiens), Q9UIF8; further: potency means the concentration at half of the fitted maximal effect; on the % scale 0 is the no-effect control and ±100 the full control effect; nearly all actives have a fitted effect of over 60% in size
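Inhibition is scored as reduced AlphaScreen emission. The BAZ2B/b-H3(5-23)K14Ac complex (50 nM each) in PBS pH 7.4, 0.01% Tween-20 meets compound (up to 110 uM) for 30 min at RT before bead addition.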
G9a inh = qHTS Assay for Inhibitors of Histone Lysine Methyltransferase G9a; G9a H3K9 monomethylation, AlphaScreen, 2 h; Potency, µM (series often up to 102 µM), inactives show at the highest dose activity, negative = inhibition, hits mostly inhibitors; actives 8.8% (n = 350,000); AID 504332, 2011; further: potency means the concentration at half of the fitted maximal effect; on the % scale 0 is the no-effect control and ±100 the full control effect; nearly all actives have a fitted effect of over 75% in size
Target sequence (Q96KQ7 913-1193 limits assumed): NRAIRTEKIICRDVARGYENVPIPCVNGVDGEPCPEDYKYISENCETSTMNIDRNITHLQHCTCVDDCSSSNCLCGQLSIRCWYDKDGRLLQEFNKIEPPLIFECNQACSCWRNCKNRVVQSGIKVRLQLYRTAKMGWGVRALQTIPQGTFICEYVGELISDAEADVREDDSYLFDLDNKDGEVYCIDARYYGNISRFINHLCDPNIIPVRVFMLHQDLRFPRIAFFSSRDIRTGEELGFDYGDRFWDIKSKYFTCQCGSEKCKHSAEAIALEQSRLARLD
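Enzyme 20 nM + cpd, 15 min RT; add b-H3K9 pep 500 nM / SAM 20 uM; 2 h RT; anti-H3K9me1 Ab 0.5 ug/mL + SA donor / anti-rabbit acceptor beads 20 ug/mL each, 10 min; AlphaScreen read.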
Six1-Eya2 blk = qHTS Assay for Inhibitors of the Six1/Eya2 Interaction | AlphaScreen GST-Six1/His-Eya2 binding, biochemical; hits give low values | activity change, % (no concentration beside the values) | actives 0.56% (n = 360,000); in the data active means activity change below about -65%; inconclusive means mostly about -30% to -63%; further: on the % scale 0 is the no-effect control and ±100 the full control effect
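Six1/Eya2 binding was read as AlphaScreen signal after compounds were pinned into GST-Six1 plus His-tagged Eya2 (5X stock 250/500 nM) in pH 8.0 Tris/NaCl/TCEP buffer, beads added, then incubated 1 h, 37 C, dark.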
HP1b binding inh = HTS for Inhibitors of HP1-beta Chromodomain Interactions with Methylated Histone Tails; AID 540317, 2011; actives 0.56% (n = 390,000); AlphaScreen HP1-beta / biotin-H3K9me3 peptide binding; Potency, µM (doses to about 114 µM), inactives show at the highest dose activity change, negative = inhibition, actives largely listed as inhibitors; further: potency means the concentration at half of the fitted maximal effect; nearly all actives have a fitted effect of over 70% in size
Target sequence (P83916 whole entry, looked up): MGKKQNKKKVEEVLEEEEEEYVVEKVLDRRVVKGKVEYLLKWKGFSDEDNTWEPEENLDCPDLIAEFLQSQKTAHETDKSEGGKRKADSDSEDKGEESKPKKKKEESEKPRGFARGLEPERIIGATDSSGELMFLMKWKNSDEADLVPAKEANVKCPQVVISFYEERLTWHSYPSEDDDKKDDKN
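HP1-beta protein (50 nM final) preincubated 30 min at room temperature with biotinylated H3(1-18)K9me3 peptide (50 nM) in PBS pH 7.4, 0.01% Tween-20, then compound added for 30 min. AlphaScreen streptavidin donor/nickel chelate acceptor beads (10 ug/mL final), 30 min dark, luminescence read.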
* = called active by the depositor; ? = inconclusive; . = no result shown; [ ] = remark or other dose. Unless noted, the call rests on the fitted dose curve; in most records, active means well fitted inhibition curve with a large enough effect; inconclusive means small, poorly fitted or top-dose-only effect; inactive means no such curve, though single readings can be large or run the other way.

SMILES | CtBP-E1A inh | JMJD2A Tudor inh | BAZ2B block | G9a inh | Six1-Eya2 blk | HP1b binding inh
COc1ccc(S(=O)(=O)N2CCCCC2)cc1NC(=O)CCc1nc2ccccc2c(=O)[nH]1 | -16 | -12% | -20% | ? | -20 | 10%
Cc1ccc(NC(=O)c2cc(N(C)C)ccc2[P+](=O)O)cc1 | 8 | ? | ? | 28µM* | 3 | 5%
CCCCC(=O)c1ccc(OC(=O)c2ccc([N+](=O)[O-])cc2)cc1 | -11 | 50µM* | . | . | -13 | ?
O=C1CC(N2CCC(Cc3ccccc3)CC2)C(=O)N1CCc1ccccc1 (stereo not given) | 6 | -5% | 0% | 50µM* | -6 | 25%
COc1ccc2c(c1)cc1c(=O)n(CC(=O)NCc3ccco3)nc(C)n12 | . | -18% | 2% | 8%[59 µM] | . | 17%
CC(=O)c1ccc(S(=O)(=O)N2CCn3cccc3C2c2ccccc2F)cc1 (stereo not given) | . | -32% | ? | ? | . | -3%
N#Cc1c(-c2ccco2)nc(SCC(=O)Nc2cccc(Cl)c2)[nH]c1=O | 6 | ? | -12% | 35µM* | -1 | 14%
CC(C)C[C@H]1COC(c2ccc(Br)cc2)=N1 | . | . | . | -11% | . | .
Cc1ccccc1C(=O)OCc1cc(=O)n2nc(C3CCCCC3)sc2n1 | . | -5% | -4% | 22%[59 µM] | . | 37%
COc1cc(CNCc2ccccn2)ccc1OCc1ccc(Cl)c(Cl)c1 | ? | ? | ? | 50µM* | -19 | 14%
NC(Cc1c[nH]c2ccccc12)C(=O)NCc1ccccc1 (stereo not given) | -7 | -24% | 20% | . | -6 | 27%
CN(Cc1ccccn1)C(=O)CC1C(=O)NCCN1Cc1ccc(F)cc1Cl (stereo not given) | -5 | ? | 56µM* | . | -6 | 14%
Cc1ccc(N2CCN(C(=O)c3ccc(Nc4nc5ccccc5n5nnnc45)cc3)CC2)c(C)c1 | . | -9% | 2% | -2%[59 µM] | . | 35%
COc1cc(C(=O)NC(c2ccccc2Cl)c2cc(Cl)c3cccnc3c2O)cc(OC)c1OC (stereo not given) | . | -7% | 10% | 40%[59 µM] | . | 56%
CCOC(=O)c1c(-c2ccco2)csc1NC(=O)CSc1nnc(N)s1 | 0 | -36% | ? | 40µM* | -16 | 6%
O=C(O)c1ccccc1-c1ccc(/C=C/c2cc(C(F)(F)F)[nH]c(=O)n2)o1 | -17 | -26% | ? | 40µM* | 0 | 7%
Cc1cc(N2CCN(C)CC2)nc2ccc(NC(=S)NCCCN3CCc4ccccc4C3)cc12 | -12 | -26% | ? | 40µM* | -7 | -7%
COc1ccc(Cn2c(CNS(=O)(=O)c3ccc4c(c3)CCCC4)nc3cccnc32)cc1 | . | -20% | -12% | 5%[59 µM] | . | 27%[57 µM]
CC(C)C(=O)OCC(=O)Nc1ccc(N=Nc2ccccc2)cc1 | ? | 35µM* | 40µM* | 45µM* | ? | ?
CCc1noc(C)c1C(=O)Nc1nc(-c2ccc(OC)c(OC)c2)cs1 | -2 | -33% | 0% | ? | -15 | -17%
CCC1(CC)C(=O)NC(=O)NC1=S | 13 | 50µM* | . | . | 1 | 8%
Nc1cc(Cc2ccccc2)ccc1O | 0 | 3.2µM* | . | . | -12 | 45µM*
CC1CCN(C(=O)CSc2nnc(Cc3cccn3C)n2CCc2ccccc2)CC1 | -5 | ? | -36% | 45µM* | -1 | 9%
Cc1ccc(-n2cccc2/C=C2\C(=N)N3N=C(C(C)C)SC3=NC2=O)cc1 | . | ? | ? | ? | -12 | 1%
O=C(Cc1ccc2c(c1)CCCC2)Nc1ccc2ccccc2c1 | 5 | -12% | -4% | 7.1µM* | -4 | ?
SMILES | CtBP-E1A inh | JMJD2A Tudor inh | BAZ2B block | G9a inh | Six1-Eya2 blk | HP1b binding inh
CCOc1ccc(C(=O)c2cn(CC(=O)Nc3cccc(OC)c3)c3cc4c(cc3c2=O)OCCO4)cc1 | . | -29% | 1% | 17%[59 µM] | . | 40%
CCn1c(CNS(=O)(=O)c2ccc(Br)cc2)n[nH]c1=S | 6 | 22µM* | -11% | 35µM* | 18 | 45%
CCn1c(C(C)NC(=O)c2cccc(C)c2)n[nH]c1=S (stereo not given) | 1 | -23% | -33% | 45µM* | 4 | 59%
CCOc1ccccc1NC(=O)C(C)Sc1nc(-c2ccccc2)c(C#N)c(=O)[nH]1 (stereo not given) | . | -27% | -24% | -23%[59 µM] | . | 12%
O=C(COc1ccccc1)Nc1ccccc1C(=O)OCc1cc(=O)n2nc(C3CC3)sc2n1 | . | -14% | -2% | 19%[59 µM] | . | 9%
O=C(CSc1nc2ccccc2s1)N/N=C/c1cc([N+](=O)[O-])ccc1O | -68* | ? | -23% | 29% | ? | 19%
COc1ccc(-c2cc(C(=O)Oc3ccc(C#N)cc3)no2)cc1 | . | ? | -24% | -34%[59 µM] | . | 30%
COc1ccc(NC(=O)Cn2c(=O)n(-c3cccc(C)c3)c(=O)c3c2c2cc(C)ccc2n3C)cc1Cl | . | -6% | -1% | -30%[59 µM] | . | 23%
O=C(Cn1nc2c(cc1=O)CCCC2)NCc1ccccc1Cl | . | -7% | 3% | -1%[59 µM] | . | 29%[57 µM]
Cc1cc(/C=N/n2cnnc2)c(O)c([N+](=O)[O-])c1 | -8 | -7% | ? | 0%[59 µM] | 0 | 4%
Cc1cccc(NC(=O)CSCC(=O)N(C)CCOc2ccc(Cl)cc2)c1 | 8 | -10% | -3% | 56µM* | 1 | 23%
O=c1cc(NCCO)c2ccccc2o1 | 5 | 0% | 0% | 4% | 0 | 25%
COc1cccc(C(=O)c2sc(Nc3ccc(C)cc3C)c(S(=O)(=O)c3ccccc3)c2N)c1 | . | -20% | -30% | -5%[59 µM] | . | 22%
O=C(NCc1ccco1)c1ccc2c(c1)N(Cc1ccc(F)cc1)C(=O)c1ccccc1S2=O (stereo not given) | . | -21% | ? | -7%[59 µM] | . | 6%
CS(=O)(=O)N1CCN(c2nc(-c3cccs3)nc3ccccc23)CC1 | . | -12% | . | . | . | 43%
CCN(CC)S(=O)(=O)c1cccc(C(=O)N/N=C/c2ccccc2OCC(=O)O)c1 | -3 | ? | 50µM* | 22µM* | 2 | 0%
CCOc1ccc(NC(=O)CC2C(=O)N(c3cccc(C)c3)C(=O)N2Cc2cccs2)cc1 (stereo not given) | . | -12% | -5% | ? | . | 32%
CC(C)(C)c1ccc(NC(=O)Nc2ccc(F)cc2)cc1 | 5 | 35µM* | 2% | -8% | 2 | -10%
